# Measured values: PubChem BioAssay AID588852 (The Scripps Research Institute Molecular Screening Center, 2011)
# About 4,600 (1.3%) of roughly 360,000 compounds were called active. For the sample, actives were picked, then their nearest neighbours and some compounds at random. Unmarked numbers belong to inactive results.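 Rule for the calls: active = percent inhibition above its own plate's cutoff, namely the mean of that plate's compound wells plus 3 SD; inactive = the rest.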
# Target: Muscarinic acetylcholine receptor M1 (Homo sapiens) (UniProt P11229)
# Sequence (P11229 whole entry, looked up): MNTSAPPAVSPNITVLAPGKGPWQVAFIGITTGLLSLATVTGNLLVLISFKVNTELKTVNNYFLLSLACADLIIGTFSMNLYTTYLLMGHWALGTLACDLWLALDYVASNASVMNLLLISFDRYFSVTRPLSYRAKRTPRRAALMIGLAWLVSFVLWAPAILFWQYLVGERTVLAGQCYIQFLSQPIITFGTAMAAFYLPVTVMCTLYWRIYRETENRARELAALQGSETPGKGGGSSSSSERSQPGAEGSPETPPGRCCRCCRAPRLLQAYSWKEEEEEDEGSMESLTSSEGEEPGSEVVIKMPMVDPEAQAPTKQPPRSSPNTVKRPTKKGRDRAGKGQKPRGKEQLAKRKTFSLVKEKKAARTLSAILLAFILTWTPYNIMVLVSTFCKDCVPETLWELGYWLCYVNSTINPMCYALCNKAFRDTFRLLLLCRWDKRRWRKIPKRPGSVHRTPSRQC
# Test: human M1 muscarinic receptor antagonists, primary screen, CHO-K1 cells, Fluo-8 calcium fluorescence, 1536-well (AID 588852);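 note: peak over basal fluorescence ratio during 140 s after agonist addition; 0% = ACh EC80 plus DMSO and 100% = DMSO alone without agonist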
# Details: CHO-K1 hM1, Fluo-8 calcium fluorescence, ACh EC80 antagonist; at 3 µM; stronger effect = higher value
row,SMILES,inhibition
1,CSc1ccccc1C(=O)Nc1cccc(C(C)=O)c1,0.3%
2,COc1cc2ccccc2cc1C(=O)Nc1ccc(S(=O)(=O)Nc2cc(C)on2)cc1,103% (active)
3,O=C(CCCCCn1c(=S)[nH]c2cc3c(cc2c1=O)OCO3)N1CCN(c2ccc(F)cc2)CC1,-8.71%
4,COc1cccc(CN(C)CC(O)COC(c2ccccc2)c2ccccc2C)c1 (stereo not given),16.4%
5,CN(C)N(C)C(=O)C(O)(c1ccccc1)c1ccccc1,17.7%
6,CCN1CCN(CCNC(=O)c2ccc(/C=C3/Sc4ccccc4N(Cc4cccc(C)c4)C3=O)cc2)CC1,35.2% (active)
7,Nc1nc2cc(Cl)ccc2n1N,-2.44%
8,COc1cc(C(C(=O)NC2CCCC2)N(Cc2ccccc2)C(=O)c2snc(C(N)=O)c2N)ccc1O (stereo not given),0.09%
9,COc1ccc(C(c2nnnn2C2CCCCC2)N2CCN(c3ccccc3F)CC2)cc1 (stereo not given),-2.28%
10,Cc1ccccc1N1CCN(CCCOc2ccc3c(C)cc(=O)oc3c2)CC1,39.5% (active)
11,CCOC(=O)c1[nH]c2ccc(C)cc2c1N=C(C)N(C)C,33.5% (active)
12,COc1ccc(C(C)(O)c2nc(-c3ccc(C)c(C)c3)cs2)cc1 (stereo not given),6.49%
13,O=C(c1cccs1)N1CCC(c2nc3ccccc3s2)CC1,-0.25%
14,Cn1cnnc1Sc1ccc(CN2CCN(C3CCCC3)C(CCO)C2)o1 (stereo not given),25.2% (active)
15,CC1CCCCN1CCCNC(=O)Cn1ncc2c([nH]c3ccccc32)c1=O (stereo not given),3.02%
16,CCCCN1C(N)=NC[C@@H]1Cc1ccccc1,-1.32%
17,COc1ccc(C(C(=O)NC2CCCCC2)N(C(=O)Cc2c[nH]c3ccccc23)c2ccccc2)cc1OC (stereo not given),-2.89%
18,Cc1ccc(C(=O)OCC(=O)N2CCCCCC2)cc1S(=O)(=O)N1CCOCC1,-0.5%
19,CC(C)Cc1ccc(-c2cc3nc(NCc4cccc(Cl)c4)ccn3n2)cc1,-8.68%
20,Cc1ccc(C(C)C)cc1OCCN1CCCC1,53% (active)
21,COC(=O)CCSc1nccn1Cc1ccccc1,-11.6%
22,Cc1ccc(SCC(=O)N2CCN(c3ccc(F)cc3)CC2)cc1,1.11%

row,SMILES,inhibition
1,Cc1cccc(C(=O)N2CCC(c3nc4ccccc4s3)CC2)c1,41.2% (active)
2,CCOc1ccc(Nc2nc(Cc3nnc(SCC(=O)NC4CCCC4)n3C)cs2)cc1,-22.9%
3,CC(=O)Nc1cc(-c2ccccc2F)cn2c(-c3cccc(C(F)(F)F)c3)cnc12,-3.02%
4,C[C@@H]1CN([C@H](C)CO)C(=O)c2cc(Br)cnc2O[C@@H]1CN(C)Cc1cncnc1,-11.6%
5,CCOC(=O)[C@H]1[C@H]2COc3cc(OC)ccc3[C@@H]2N2C(=O)CN(Cc3ccc(Cl)cc3)C(=O)[C@@]12C,-8.3%
6,C[C@H]1CN([C@@H](C)CO)C(=O)CCCn2nncc2CO[C@@H]1CN(C)Cc1ccc(Oc2ccccc2)cc1,35.8% (active)
7,c1ccc(Cc2cc[n+](Cc3ccccc3)cc2)cc1,37.1% (active)
8,Cc1ccc(C(C)C)cc1OCC(=O)Nc1ccccc1N1CCCC1,-19.6%
9,NC(=O)C1=C[C@@H](c2csc3ccccc23)C[C@@H](OCc2ccc(CO)cc2)O1,-1.54%
10,CCc1cc2c(N3CCN(c4nnc(CC)s4)CC3)ncnc2s1,6.82%
11,CSCCC(NC(=O)COc1ccccc1)C(=O)Nc1ccc(C)cc1 (stereo not given),-7.4%
12,C/C=C/c1ccc(OCCCCN2CCC(C)CC2)c(OC)c1,10.4%
13,c1ccc2cc3[nH]c(CN4CCCCC4)nc3cc2c1,-5.8%
14,CC(=O)Nc1ccc(C(=O)CSc2nnc(Cc3ccccc3)o2)cc1,-12.2%
15,N#C/C(=C\c1ccc(N2CCOCC2)o1)C(=O)N1CCOCC1,-4.72%
16,Cc1c(C(=O)OC(C)C)sc(NC(=O)c2cccnc2)c1C#N,-3.46%
17,Cc1ccccc1NC(=O)COc1cccc2c1CCNC2=O,-7.58%
18,O=C(NNC(=O)c1ccc(-c2ccccc2)cc1)Nc1ccccc1,-2.91%
19,CN1OC[C@@H]2CN(C(=O)c3cccnc3)[C@H](c3ccc(N4CCCCC4)cc3)C[C@@H]21,-0.12%
20,Cc1ccc(C(=O)Nc2ncccc2C)cc1S(=O)(=O)N1CCOCC1,-9.39%
21,Cc1csc2nc(COC(=O)c3cccc(N(C)C)c3)cc(=O)n12,6.38%
22,CN1C(=O)c2ccc(NC(=O)c3c(F)c(F)c(F)c(F)c3F)cc2C1=O,-10%

row,SMILES,inhibition
1,COc1ccccc1CC(=O)Nc1ccc(S(=O)(=O)N2CCCC2)cc1,-9.64%
2,O=S1(=O)CC(N2CCN(c3ccccn3)CC2)CN1Cc1ccc(F)cc1 (stereo not given),-1.35%
3,Cc1ccc(S(=O)(=O)N2CCC(C(=O)N[C@@H](C)C(=O)NCc3ccccc3)CC2)cc1,4.54%
4,CC1(C)Cc2c(sc3nc4n(c(=N)c23)CCCCC4)CO1,53.3% (active)
5,CC(=O)N1CCN(Cc2cc(=O)oc3cc(C)ccc23)CC1,-6.95%
6,Cc1cccc(NC(=S)N2CCC(c3nc4ccccc4s3)CC2)c1,6.88%
7,CSc1nsc(SC)c1NC(=O)OC1CCCCC1,-9.68%
8,CCCC[C@@H]1CN=C(N)N1CCc1cc(C(F)(F)F)cc(C(F)(F)F)c1,51.9% (active)
9,COc1ccccc1CN1CCN(Cc2cc(OC)c(OC)cc2OC)CC1,-21.9%
10,NCCCCC(C(=O)O)N(C(=O)OCc1ccccc1)C(=O)OCc1ccccc1 (stereo not given),2.44%
11,Cc1onc(-c2ccccc2Cl)c1C(=O)OCc1nnc(-c2ccccc2)o1,1.39%
12,Cc1nnc(SC(C)C(=O)c2c[nH]c3ccccc23)n1C1CC1 (stereo not given),2.35%
13,COc1cccc(CNc2nc(NCc3ccccc3OC)nc3ccsc23)c1,24.1%
14,CCC(C)NCCOCCOc1ccc(Br)cc1C (stereo not given),34.6% (active)
15,OCC1(CCc2ccccc2)CCN(Cc2ccc3nsnc3c2)CC1,-4.82%
16,CCOC(=O)N(Cc1ccccc1)C1CC1,-16%
17,COc1ccc(OC)c(-c2c(=O)n(OCc3ccccc3Br)c3ccccc3[n+]2[O-])c1,-8.89%
18,CC(CN1CCCCC1)c1ccccc1 (stereo not given),-23.4%
19,COc1ccccc1N1CCN(c2ncnc3sc(C)c(-c4ccccc4)c23)CC1,-8.38%
20,O=S(=O)(c1cccs1)N1CCN(CCOc2ccccc2)CC1,-13.2%
21,COc1cccc(CNn2cn[nH]c2=S)c1OCc1ccccc1,-12.7%
22,CN1C=CC=C/C1=C1\SC(=S)N(Cc2ccccc2)C1=O,19.7%

row,SMILES,inhibition
1,CCc1cccc(NC(=O)COC(=O)C2CCN(c3ccc(C(F)(F)F)cn3)CC2)c1,2.01%
2,Cn1c(=O)n(C)c2cc(NS(=O)(=O)c3ccc(F)cc3)ccc21,4.92%
3,Cc1ccccc1N(C(=O)CNC(=O)c1cccs1)C(C(=O)NC1CCCC1)c1ccncc1 (stereo not given),-4.08%
4,CSc1nc2sc3c(c2c(=O)[nH]1)CCc1ccccc1-3,-1.53%
5,N#C[C@]1(S(=O)(=O)c2ccccc2)C[C@@H]2ON=C(c3cccc(Br)c3)[C@@H]2C1,33.5% (active)
6,COc1ccc(C(=O)NC(=S)NC2CCCCC2)cc1,-6.7%
7,Cc1ccc2nc(NC(=O)CSc3nc(=O)n(CCCN(C)C)c4c3CCC4)sc2c1,8.16%
8,CC(=O)N1c2ccc(S(=O)(=O)N3CCCC(C(=O)Nc4ccc(C)cc4C)C3)cc2CC1C (stereo not given),-10.3%
9,OCCc1ccc(NCCc2ccco2)cc1,0.71%
10,Cc1ccc(N(Cc2cc(=O)[nH]c3ccccc23)C(=O)CCl)cc1,41.3% (active)
11,Cc1cc(C)cc(C(=O)NCCN2CCOCC2)c1,-11.1%
12,CN(Cc1cnccn1)C(=O)c1cc(COc2cccc(C(F)(F)F)c2)on1,-11.2%
13,CCOc1ccc(Nc2nc(Cc3nnc(SCC(=O)c4ccc(C)cc4)o3)cs2)cc1,13% (active)
14,CCOC(=O)N1CCN(C(=O)c2nn(-c3ccc(C)cc3)c(=O)c3c2c2ccccc2n3C)CC1,3.41%
15,CN(Cc1ccccc1F)c1cc2c(c3c1ccn3C)C1CCC2O1 (stereo not given),-40.5%
16,COC(=O)C1=C(C)NC(=O)/C1=C/c1ccc(CNS(=O)(=O)c2ccc(C)cc2)o1,8.24%
17,COc1ccc(S(=O)(=O)N2CCN(C(=O)N(C)C)C2C)cc1 (stereo not given),-7.85%
18,COc1ccc(CN2C3CCCC2CC(NC(=O)c2cccc(F)c2)C3)cc1 (stereo not given),32.6% (active)
19,CCOCCCNS(=O)(=O)Cc1ccccc1,-12.6%
